# Measured values as given in paper PMC7862700, “An all-to-all approach to the identification of sequence-specific readers for epigenetic DNA modifications on cytosine”.
# Experiments:
# Test in all cases: DAPPL (digital affinity profiling via proximity ligation, sequencing); 10 mM Tris-HCl pH 7.5, 50 mM NaCl, 1 mM DTT, 4% glycerol, room temperature, 30 min; GST-TFs on glutathione beads, 16-mer random dsDNA library, 0.1% formaldehyde crosslink after washing; high values mean tight binding
# [1] = target: T1, FLI1 (Homo sapiens, UniProt Q01543 1-452); details: protein: recombinant; tags: N-terminal GST; dsDNA, one strand shown
# T1 sequence: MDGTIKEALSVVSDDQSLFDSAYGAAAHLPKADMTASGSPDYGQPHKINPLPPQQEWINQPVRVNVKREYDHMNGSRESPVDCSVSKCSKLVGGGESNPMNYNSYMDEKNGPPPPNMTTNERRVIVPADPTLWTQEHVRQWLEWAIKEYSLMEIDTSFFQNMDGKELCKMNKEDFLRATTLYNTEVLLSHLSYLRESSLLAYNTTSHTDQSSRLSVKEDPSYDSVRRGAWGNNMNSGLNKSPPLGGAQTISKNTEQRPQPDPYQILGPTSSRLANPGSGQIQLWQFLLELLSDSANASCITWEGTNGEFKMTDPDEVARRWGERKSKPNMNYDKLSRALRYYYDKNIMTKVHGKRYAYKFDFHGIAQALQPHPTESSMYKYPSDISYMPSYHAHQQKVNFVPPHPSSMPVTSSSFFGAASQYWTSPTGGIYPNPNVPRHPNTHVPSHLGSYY
# In short: (§1)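 Beads coated with glutathione captured GST-fused human transcription factors that had been expressed in yeast, and the factors were then given DNA barcodes and pooled with a tag-only sample. The pools were incubated with 200 nmole of a random double-stranded 16-mer DNA library in Tris/NaCl/DTT/glycerol buffer for 30 min at room temperature, washed, crosslinked with 0.1% formaldehyde and proximity-ligated with BsaI/T4 ligase at 37 °C for 1 h. PCR amplification and Illumina NextSeq500 sequencing came last. Binding signal is each hexamer's read frequency for a factor divided by its frequency for the tag-only sample.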
# [2] = target: T2, ELK1 (Homo sapiens, UniProt P19419 1-428); details: protein: recombinant; tags: N-terminal GST; dsDNA, one strand shown
# T2 sequence: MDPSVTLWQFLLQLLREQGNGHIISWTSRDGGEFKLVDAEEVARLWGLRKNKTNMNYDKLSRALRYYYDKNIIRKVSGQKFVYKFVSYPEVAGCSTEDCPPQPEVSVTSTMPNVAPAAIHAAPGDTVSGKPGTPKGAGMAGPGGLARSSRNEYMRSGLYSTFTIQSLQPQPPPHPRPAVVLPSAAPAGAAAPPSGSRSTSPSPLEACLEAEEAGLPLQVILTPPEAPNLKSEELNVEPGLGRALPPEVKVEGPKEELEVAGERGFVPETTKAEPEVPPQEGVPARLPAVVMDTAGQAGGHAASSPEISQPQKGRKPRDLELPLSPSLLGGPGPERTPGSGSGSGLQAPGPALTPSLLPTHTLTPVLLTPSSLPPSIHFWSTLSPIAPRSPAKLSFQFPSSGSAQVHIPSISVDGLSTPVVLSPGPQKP
# In short: as §1
# [3] = target: T3, GABPA (Homo sapiens, UniProt Q06546 1-454); details: protein: recombinant; tags: N-terminal GST; dsDNA, one strand shown
# T3 sequence: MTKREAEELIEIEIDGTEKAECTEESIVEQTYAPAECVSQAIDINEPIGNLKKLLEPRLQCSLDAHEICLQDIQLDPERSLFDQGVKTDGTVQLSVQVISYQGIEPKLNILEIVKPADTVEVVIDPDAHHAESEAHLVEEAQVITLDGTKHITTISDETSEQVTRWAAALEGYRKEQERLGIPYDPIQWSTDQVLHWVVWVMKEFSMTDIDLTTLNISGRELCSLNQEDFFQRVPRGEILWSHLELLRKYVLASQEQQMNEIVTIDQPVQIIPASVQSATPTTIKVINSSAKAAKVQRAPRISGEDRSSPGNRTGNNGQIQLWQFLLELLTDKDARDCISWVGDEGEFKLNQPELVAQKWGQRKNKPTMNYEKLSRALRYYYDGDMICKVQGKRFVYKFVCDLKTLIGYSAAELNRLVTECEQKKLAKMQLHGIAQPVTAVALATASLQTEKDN
# In short: as §1
# [4] = target: T4, ERG (Homo sapiens, UniProt P11308 1-479); details: protein: recombinant; tags: N-terminal GST; dsDNA, one strand shown
# T4 sequence: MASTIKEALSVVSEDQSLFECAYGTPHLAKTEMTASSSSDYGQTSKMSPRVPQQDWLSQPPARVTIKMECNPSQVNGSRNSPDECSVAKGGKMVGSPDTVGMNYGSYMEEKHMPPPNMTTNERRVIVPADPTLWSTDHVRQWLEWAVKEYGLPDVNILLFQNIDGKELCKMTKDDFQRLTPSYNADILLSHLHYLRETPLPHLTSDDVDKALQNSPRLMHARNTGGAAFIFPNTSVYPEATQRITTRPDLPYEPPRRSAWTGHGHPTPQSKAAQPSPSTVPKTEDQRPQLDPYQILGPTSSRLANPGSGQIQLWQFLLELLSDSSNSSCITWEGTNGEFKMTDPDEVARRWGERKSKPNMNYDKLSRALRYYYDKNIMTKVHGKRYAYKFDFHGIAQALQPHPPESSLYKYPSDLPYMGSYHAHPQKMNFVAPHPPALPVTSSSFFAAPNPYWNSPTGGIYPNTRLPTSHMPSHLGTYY
# In short: as §1
# [5] = target: ELF1 (Homo sapiens, UniProt P32519 1-619); details: protein: recombinant; tags: N-terminal GST; dsDNA, one strand shown
# ELF1, sequence (P32519 whole entry): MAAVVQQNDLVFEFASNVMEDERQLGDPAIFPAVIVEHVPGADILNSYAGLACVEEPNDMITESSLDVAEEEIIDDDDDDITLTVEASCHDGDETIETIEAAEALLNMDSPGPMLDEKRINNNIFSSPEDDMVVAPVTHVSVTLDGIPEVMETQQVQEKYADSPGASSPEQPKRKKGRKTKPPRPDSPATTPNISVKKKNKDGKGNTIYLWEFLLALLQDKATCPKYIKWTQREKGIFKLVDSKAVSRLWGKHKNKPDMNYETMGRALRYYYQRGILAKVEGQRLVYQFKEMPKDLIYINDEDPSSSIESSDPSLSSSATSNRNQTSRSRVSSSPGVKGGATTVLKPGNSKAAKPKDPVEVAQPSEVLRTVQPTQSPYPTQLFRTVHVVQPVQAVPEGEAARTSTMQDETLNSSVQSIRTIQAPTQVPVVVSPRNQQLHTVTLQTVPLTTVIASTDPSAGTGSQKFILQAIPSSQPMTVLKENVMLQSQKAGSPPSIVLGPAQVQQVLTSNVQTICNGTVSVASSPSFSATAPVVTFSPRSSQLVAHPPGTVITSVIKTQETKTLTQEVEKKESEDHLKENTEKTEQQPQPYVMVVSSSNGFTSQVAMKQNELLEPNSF
# In short: as §1
# [6] = target: T5, EHF (Homo sapiens, UniProt Q9NZC4 1-300); details: protein: recombinant; tags: N-terminal GST; dsDNA, one strand shown
# T5 sequence: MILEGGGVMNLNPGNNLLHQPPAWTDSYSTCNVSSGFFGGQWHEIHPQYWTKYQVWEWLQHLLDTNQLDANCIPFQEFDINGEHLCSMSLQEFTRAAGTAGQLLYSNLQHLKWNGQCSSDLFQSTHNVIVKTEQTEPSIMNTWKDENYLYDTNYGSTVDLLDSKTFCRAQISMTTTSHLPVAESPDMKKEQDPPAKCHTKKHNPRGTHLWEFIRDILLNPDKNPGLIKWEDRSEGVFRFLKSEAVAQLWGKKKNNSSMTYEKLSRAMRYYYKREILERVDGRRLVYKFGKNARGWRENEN
# In short: as §1
# [7] = target: SPI1 (Homo sapiens, UniProt P17947 1-270); details: protein: recombinant; tags: N-terminal GST; dsDNA, one strand shown
# In short: as §1
# [8] = target: SPIB (Homo sapiens, UniProt Q01892 1-262); details: protein: recombinant; tags: N-terminal GST; dsDNA, one strand shown
# SPIB, sequence (Q01892 whole entry): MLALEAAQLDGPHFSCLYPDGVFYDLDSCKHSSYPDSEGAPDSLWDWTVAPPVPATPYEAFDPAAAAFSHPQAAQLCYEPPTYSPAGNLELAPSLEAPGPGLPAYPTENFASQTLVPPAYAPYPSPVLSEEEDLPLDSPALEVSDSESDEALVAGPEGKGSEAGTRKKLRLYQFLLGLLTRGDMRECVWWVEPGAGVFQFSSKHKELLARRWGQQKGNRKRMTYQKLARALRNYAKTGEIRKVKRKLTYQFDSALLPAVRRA
# In short: as §1
# [9] = target: T6, ELK3 (Homo sapiens, UniProt P41970 1-407); details: protein: recombinant; tags: N-terminal GST; dsDNA, one strand shown
# T6 sequence: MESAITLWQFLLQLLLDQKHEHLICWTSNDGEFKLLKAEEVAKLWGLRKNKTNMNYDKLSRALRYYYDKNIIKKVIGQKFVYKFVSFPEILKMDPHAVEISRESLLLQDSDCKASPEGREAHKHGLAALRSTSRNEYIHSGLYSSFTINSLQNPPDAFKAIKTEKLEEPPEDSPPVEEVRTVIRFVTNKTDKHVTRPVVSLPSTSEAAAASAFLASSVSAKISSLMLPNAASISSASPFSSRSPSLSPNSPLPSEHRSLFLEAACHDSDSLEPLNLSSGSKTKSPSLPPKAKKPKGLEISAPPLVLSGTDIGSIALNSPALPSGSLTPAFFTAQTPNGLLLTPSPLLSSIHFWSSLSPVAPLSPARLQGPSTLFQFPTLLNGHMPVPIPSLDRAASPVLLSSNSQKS
# In short: as §1
# [10] = target: T7, FEV (Homo sapiens, UniProt Q99581 1-238); details: protein: recombinant; tags: N-terminal GST; dsDNA, one strand shown
# T7 sequence: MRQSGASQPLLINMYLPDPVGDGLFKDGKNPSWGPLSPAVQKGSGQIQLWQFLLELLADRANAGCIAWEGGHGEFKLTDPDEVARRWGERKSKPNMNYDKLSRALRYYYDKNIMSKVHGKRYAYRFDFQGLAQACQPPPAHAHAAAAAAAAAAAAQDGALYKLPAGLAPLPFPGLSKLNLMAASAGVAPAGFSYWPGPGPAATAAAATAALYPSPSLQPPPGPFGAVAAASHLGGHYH
# In short: as §1
# [11] = target: ETV5 (Homo sapiens, UniProt P41161 1-510); details: protein: recombinant; tags: N-terminal GST; dsDNA, one strand shown
# ETV5, sequence (P41161 whole entry): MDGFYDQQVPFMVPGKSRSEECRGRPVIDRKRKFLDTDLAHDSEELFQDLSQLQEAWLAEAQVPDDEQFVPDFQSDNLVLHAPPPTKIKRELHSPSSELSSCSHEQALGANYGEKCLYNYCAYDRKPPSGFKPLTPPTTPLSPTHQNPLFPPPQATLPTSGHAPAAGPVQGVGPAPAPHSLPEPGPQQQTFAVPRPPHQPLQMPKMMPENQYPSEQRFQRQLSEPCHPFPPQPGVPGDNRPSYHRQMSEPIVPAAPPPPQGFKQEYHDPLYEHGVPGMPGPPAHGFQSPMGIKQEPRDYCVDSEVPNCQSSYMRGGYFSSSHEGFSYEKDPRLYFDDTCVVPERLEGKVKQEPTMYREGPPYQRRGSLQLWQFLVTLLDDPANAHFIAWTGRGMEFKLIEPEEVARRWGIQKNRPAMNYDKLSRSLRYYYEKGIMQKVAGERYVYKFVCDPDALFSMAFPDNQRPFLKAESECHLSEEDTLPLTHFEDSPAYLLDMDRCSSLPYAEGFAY
# In short: as §1
# [12] = target: HSF1 (Homo sapiens, UniProt Q00613 1-529); details: protein: recombinant; tags: N-terminal GST; chain copies: 3; dsDNA, one strand shown
# HSF1, sequence (Q00613 whole entry): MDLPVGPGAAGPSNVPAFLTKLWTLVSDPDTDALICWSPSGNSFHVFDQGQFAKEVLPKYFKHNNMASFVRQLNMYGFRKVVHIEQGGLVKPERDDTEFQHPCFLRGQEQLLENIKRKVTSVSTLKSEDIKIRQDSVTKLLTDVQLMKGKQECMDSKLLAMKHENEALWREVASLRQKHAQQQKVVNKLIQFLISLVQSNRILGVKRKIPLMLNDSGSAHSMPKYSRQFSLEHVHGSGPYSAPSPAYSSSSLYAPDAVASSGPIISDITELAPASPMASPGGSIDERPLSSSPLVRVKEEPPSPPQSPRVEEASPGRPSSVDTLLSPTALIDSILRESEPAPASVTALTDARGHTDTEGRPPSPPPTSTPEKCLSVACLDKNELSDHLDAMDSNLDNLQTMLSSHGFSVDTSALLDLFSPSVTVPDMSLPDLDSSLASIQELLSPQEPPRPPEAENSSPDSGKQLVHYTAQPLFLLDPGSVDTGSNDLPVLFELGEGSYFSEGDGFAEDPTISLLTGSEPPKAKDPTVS
# In short: as §1
# [13] = target: T8, SPIC (Homo sapiens, UniProt Q8N5J4 1-248); details: protein: recombinant; tags: N-terminal GST; dsDNA, one strand shown
# T8 sequence: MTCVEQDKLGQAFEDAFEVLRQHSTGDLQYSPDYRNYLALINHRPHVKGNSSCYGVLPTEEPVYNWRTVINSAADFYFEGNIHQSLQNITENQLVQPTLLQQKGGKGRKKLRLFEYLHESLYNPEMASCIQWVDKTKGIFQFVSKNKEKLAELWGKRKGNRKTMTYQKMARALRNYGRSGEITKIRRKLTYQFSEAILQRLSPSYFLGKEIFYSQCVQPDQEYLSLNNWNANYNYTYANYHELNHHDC
# In short: as §1
# [14] = target: ELF4 (Homo sapiens, UniProt Q99607 1-663); details: protein: recombinant; tags: N-terminal GST; dsDNA, one strand shown
# ELF4, sequence (Q99607 whole entry): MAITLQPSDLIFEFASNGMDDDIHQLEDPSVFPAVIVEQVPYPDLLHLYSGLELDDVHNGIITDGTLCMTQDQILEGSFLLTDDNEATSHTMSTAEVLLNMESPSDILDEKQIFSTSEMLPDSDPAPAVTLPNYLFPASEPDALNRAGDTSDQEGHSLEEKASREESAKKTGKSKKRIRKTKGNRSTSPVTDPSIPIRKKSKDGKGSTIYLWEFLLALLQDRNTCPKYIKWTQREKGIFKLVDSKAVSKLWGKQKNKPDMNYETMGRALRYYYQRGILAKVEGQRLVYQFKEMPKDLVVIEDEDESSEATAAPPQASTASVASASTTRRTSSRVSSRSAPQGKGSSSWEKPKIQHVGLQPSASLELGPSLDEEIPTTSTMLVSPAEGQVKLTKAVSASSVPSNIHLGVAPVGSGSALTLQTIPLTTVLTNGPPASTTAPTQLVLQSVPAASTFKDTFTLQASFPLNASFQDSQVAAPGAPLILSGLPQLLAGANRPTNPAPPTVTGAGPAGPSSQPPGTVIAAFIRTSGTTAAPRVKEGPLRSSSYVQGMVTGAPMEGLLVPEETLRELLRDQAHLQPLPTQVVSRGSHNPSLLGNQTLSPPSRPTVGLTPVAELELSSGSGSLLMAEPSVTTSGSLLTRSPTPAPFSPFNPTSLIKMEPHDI
# In short: as §1
# [15] = target: T9, ELK4 (Homo sapiens, UniProt P28324-2 1-405); details: protein: recombinant; tags: N-terminal GST; dsDNA, one strand shown
# T9 sequence: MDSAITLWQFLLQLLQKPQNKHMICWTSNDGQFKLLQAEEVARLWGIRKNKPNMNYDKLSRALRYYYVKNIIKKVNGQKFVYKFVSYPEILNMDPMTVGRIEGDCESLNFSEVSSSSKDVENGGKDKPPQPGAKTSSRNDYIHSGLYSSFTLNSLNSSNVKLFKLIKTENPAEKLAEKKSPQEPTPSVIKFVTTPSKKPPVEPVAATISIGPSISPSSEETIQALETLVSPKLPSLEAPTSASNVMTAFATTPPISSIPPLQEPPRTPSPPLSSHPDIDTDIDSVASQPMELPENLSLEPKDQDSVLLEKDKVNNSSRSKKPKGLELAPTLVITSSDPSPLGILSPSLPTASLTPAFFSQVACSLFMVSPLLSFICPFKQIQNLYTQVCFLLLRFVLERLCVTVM
# In short: as §1
# [16] = target: T10, ETV2 (Homo sapiens, UniProt O00321 1-342); details: protein: recombinant; tags: N-terminal GST; dsDNA, one strand shown
# T10 sequence: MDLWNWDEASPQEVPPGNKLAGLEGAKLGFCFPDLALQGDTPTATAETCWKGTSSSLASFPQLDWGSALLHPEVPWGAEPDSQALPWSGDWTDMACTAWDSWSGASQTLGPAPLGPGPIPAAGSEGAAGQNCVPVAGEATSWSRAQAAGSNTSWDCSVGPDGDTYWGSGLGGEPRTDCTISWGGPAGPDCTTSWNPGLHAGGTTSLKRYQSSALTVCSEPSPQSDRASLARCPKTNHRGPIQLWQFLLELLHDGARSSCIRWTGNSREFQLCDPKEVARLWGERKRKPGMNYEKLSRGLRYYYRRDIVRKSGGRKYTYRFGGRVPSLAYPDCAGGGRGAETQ
# In short: as §1
# [17] = target: T11, ELF3 (Homo sapiens, UniProt P78545 1-371); details: protein: recombinant; tags: N-terminal GST; dsDNA, one strand shown
# T11 sequence: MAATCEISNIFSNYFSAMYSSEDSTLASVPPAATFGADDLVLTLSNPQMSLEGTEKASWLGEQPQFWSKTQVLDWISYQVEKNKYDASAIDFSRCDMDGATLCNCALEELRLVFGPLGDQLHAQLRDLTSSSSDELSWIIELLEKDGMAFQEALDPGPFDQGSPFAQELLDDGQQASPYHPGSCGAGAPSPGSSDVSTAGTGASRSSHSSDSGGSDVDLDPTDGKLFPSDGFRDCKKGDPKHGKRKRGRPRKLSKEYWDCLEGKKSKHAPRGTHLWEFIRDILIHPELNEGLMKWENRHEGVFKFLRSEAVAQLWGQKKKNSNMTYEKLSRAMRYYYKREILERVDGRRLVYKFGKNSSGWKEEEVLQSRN
# In short: as §1
# [18] = target: CRX (Homo sapiens, UniProt O43186 1-299); details: protein: recombinant; tags: N-terminal GST; dsDNA, one strand shown
# CRX, sequence (O43186 whole entry): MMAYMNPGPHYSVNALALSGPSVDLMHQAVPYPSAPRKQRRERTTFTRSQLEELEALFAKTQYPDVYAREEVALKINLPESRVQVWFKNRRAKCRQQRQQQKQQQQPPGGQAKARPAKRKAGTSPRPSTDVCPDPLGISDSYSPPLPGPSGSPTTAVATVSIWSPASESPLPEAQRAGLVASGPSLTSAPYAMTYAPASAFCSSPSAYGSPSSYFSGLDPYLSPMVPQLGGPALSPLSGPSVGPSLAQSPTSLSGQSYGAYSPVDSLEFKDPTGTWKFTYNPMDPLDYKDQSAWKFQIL
# In short: as §1
# [19] = target: ETV1 (Homo sapiens, UniProt P50549 1-477); details: protein: recombinant; tags: N-terminal GST; dsDNA, one strand shown
# ETV1, sequence (P50549 whole entry): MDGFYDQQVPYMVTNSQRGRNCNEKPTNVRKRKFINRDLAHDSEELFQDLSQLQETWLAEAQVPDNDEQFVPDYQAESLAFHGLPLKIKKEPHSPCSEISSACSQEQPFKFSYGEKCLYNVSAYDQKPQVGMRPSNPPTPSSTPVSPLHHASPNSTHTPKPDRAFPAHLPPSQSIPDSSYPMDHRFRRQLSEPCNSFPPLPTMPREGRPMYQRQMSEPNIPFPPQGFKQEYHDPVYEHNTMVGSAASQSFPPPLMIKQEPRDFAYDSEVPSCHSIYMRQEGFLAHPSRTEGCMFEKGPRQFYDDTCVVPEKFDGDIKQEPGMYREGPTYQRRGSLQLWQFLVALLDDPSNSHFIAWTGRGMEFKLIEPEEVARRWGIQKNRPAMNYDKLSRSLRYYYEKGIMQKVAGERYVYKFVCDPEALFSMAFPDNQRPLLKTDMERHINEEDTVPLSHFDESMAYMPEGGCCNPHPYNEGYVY
# In short: as §1
sequence,measurement,setting,value
TTAAAA,binding signal,[1],"1.19 fold enrichment (6-mer frequency, TF over GST control)"
same,binding signal,[2],"1.15 fold enrichment (6-mer frequency, TF over GST control)"
same,binding signal,[3],"1.19 fold enrichment (6-mer frequency, TF over GST control)"
same,binding signal,[4],"1.15 fold enrichment (6-mer frequency, TF over GST control)"
same,binding signal,[5],"1.22 fold enrichment (6-mer frequency, TF over GST control)"
same,binding signal,[6],"1.16 fold enrichment (6-mer frequency, TF over GST control)"
same,binding signal,[7],"1.33 fold enrichment (6-mer frequency, TF over GST control)"
same,binding signal,[8],"1.23 fold enrichment (6-mer frequency, TF over GST control)"
same,binding signal,[9],"1.22 fold enrichment (6-mer frequency, TF over GST control)"
same,binding signal,[10],"1.16 fold enrichment (6-mer frequency, TF over GST control)"
same,binding signal,[11],"1.14 fold enrichment (6-mer frequency, TF over GST control)"
same,binding signal,[12],"1.87 fold enrichment (6-mer frequency, TF over GST control)"
same,binding signal,[13],"1.28 fold enrichment (6-mer frequency, TF over GST control)"
same,binding signal,[14],"1.19 fold enrichment (6-mer frequency, TF over GST control)"
same,binding signal,[15],"1.27 fold enrichment (6-mer frequency, TF over GST control)"
same,binding signal,[16],"1.25 fold enrichment (6-mer frequency, TF over GST control)"
same,binding signal,[17],"1.24 fold enrichment (6-mer frequency, TF over GST control)"
same,binding signal,[18],"2.69 fold enrichment (6-mer frequency, TF over GST control)"
same,binding signal,[19],"1.22 fold enrichment (6-mer frequency, TF over GST control)"
